In PubChem BioAssay AID1159580 (chemical genetic matrix, 2015):
“And” between values parts separate entries of the source, which are not always exact repeats. Equal entries are not always repeated. Screen size: about 5,500 compounds; about 2,000 (36%) were called active. Another 18% or so got no clear call; they are omitted. Rule as the data show it: active = normalized growth mostly below about 0.91 (no sharp cut-off); inconclusive = no clear call, values can overlap the other calls; inactive = mostly above about 0.92. The list shows a part of the results.

Assay: chemical genetic growth profiling, strain panel (AID 1159580);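 also: tested at 20 µM; growth read once vehicle control cultures reached saturation at 30 °C; 1 = growth at the plate median or of vehicle wells; lower values mean less growth of the strain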
Conditions: growth OD

Measured: normalized growth

NC(=O)CN1CCCC1=O
inactive: S. cerevisiae deletion strains, locus YKL009W, strain mrt4, active compounds read low 1.01 | S. cerevisiae deletion strains, locus YKL068W, active compounds read low 1 | S. cerevisiae deletion strains, locus YKL085W, strain MDH1 (second series), active compounds read low 1.02 | S. cerevisiae deletion strains, locus YKL085W, strain MDH1, active compounds read low 1.02 | S. cerevisiae deletion strains, locus YKL160W, strain elf1, active compounds read low 0.967 | S. cerevisiae deletion strains, locus YKL190W, strain CNB1, active compounds read low 1 | S. cerevisiae deletion strains, locus YKR001C, strain vps1, active compounds read low 1.01 | S. cerevisiae deletion strains, locus YKR026C, strain gcn3, active compounds read low 0.992 | S. cerevisiae deletion strains, locus YKR091W, strain srl3, active compounds read low 0.995 | S. cerevisiae deletion strains, locus YLL001W, strain dnm1, active compounds read low 0.958 | S. cerevisiae deletion strains, locus YLL026W, active compounds read low 0.999 | S. cerevisiae deletion strains, locus YLL041C, strain sdh2, active compounds read low 0.992 | S. cerevisiae deletion strains, locus YLR027C, strain aat2, active compounds read low 0.999 | S. cerevisiae deletion strains, locus YLR039C, strain RIC1, active compounds read low 1.01 | S. cerevisiae deletion strains, locus YLR058C, strain SHM2, active compounds read low 1.01 | S. cerevisiae deletion strains, locus YLR102C, strain apc9, active compounds read low 1.01 | S. cerevisiae deletion strains, locus YLR113W, strain HOG1, active compounds read low 0.954 | S. cerevisiae deletion strains, locus YLR221C, strain rsa3, active compounds read low 0.989 | S. cerevisiae deletion strains, locus YLR258W, strain gsy2, active compounds read low 0.99 | S. cerevisiae deletion strains, locus YLR262C, strain YPT6 (second series), active compounds read low 0.987 | S. cerevisiae deletion strains, locus YLR262C, strain YPT6, active compounds read low 1.02 | S. cerevisiae deletion strains, locus YLR268W, strain sec22, active compounds read low 1.01 | S. cerevisiae deletion strains, locus YLR320W, strain mms22, active compounds read low 0.958 | S. cerevisiae deletion strains, locus YLR330W, strain CHS5, active compounds read low 0.996 | S. cerevisiae deletion strains, locus YLR342W, strain FKS1 (second series), active compounds read low 1.02 | S. cerevisiae deletion strains, locus YLR342W, strain FKS1, active compounds read low 0.98 | S. cerevisiae deletion strains, locus YLR357W, strain rsc2, active compounds read low 0.977 | S. cerevisiae deletion strains, locus YLR370C, strain arc18, active compounds read low 0.99 | S. cerevisiae deletion strains, locus YLR371W, strain rom2, active compounds read low 1.01 | S. cerevisiae deletion strains, locus YLR384C, strain iki3, active compounds read low 0.977 | S. cerevisiae deletion strains, locus YLR418C, strain cdc73, active compounds read low 1.01 | S. cerevisiae deletion strains, locus YML016C, strain PPZ1, active compounds read low 0.999 | S. cerevisiae deletion strains, locus YML032C, strain rad52, active compounds read low 1.01 | S. cerevisiae deletion strains, locus YML120C, strain ndi1, active compounds read low 0.983 | S. cerevisiae deletion strains, locus YML124C, strain tub3, active compounds read low 1.01 | S. cerevisiae deletion strains, locus YMR058W, strain fet3, active compounds read low 0.988 | S. cerevisiae deletion strains, locus YMR078C, strain ctf18, active compounds read low 1 | S. cerevisiae deletion strains, locus YMR125W, strain sto1, active compounds read low 0.996 | S. cerevisiae deletion strains, locus YMR129W, active compounds read low 1 | S. cerevisiae deletion strains, locus YMR205C, strain PFK2, active compounds read low 0.973 | S. cerevisiae deletion strains, locus YMR223W, strain ubp8, active compounds read low 1.01 | S. cerevisiae deletion strains, locus YMR231W, strain pep5, active compounds read low 0.997 | S. cerevisiae deletion strains, locus YMR263W, strain SAP30, active compounds read low 0.993 | S. cerevisiae deletion strains, locus YMR307W, strain GAS1, active compounds read low 1.06 | S. cerevisiae deletion strains, locus YNL067W, strain RPL9B, active compounds read low 1.01 | S. cerevisiae deletion strains, locus YNL071W, strain lat1, active compounds read low 0.991 | S. cerevisiae deletion strains, locus YNL128W, strain TEP1, active compounds read low 1.05 | S. cerevisiae deletion strains, locus YNL153C, strain GIM3, active compounds read low 0.979 and 1.17 | S. cerevisiae deletion strains, locus YNL175C, strain NOP13, active compounds read low 0.997 | S. cerevisiae deletion strains, locus YNL183C, strain NPR1, active compounds read low 0.915 | S. cerevisiae deletion strains, locus YNL197C, strain WHI3, active compounds read low 1.01 | S. cerevisiae deletion strains, locus YNL209W, strain ssb2, active compounds read low 0.998 | S. cerevisiae deletion strains, locus YNL224C, strain SQS1, active compounds read low 0.995 | S. cerevisiae deletion strains, locus YNL233W, strain BNI4, active compounds read low 0.985 | S. cerevisiae deletion strains, locus YNL248C, strain rpa49, active compounds read low 0.982 | S. cerevisiae deletion strains, locus YNL250W, strain rad50, active compounds read low 1 | S. cerevisiae deletion strains, locus YNL271C, strain bni1, active compounds read low 1.01 | S. cerevisiae deletion strains, locus YNL298W, strain CLA4, active compounds read low 1.03 | S. cerevisiae deletion strains, locus YNL307C, strain MCK1, active compounds read low 1.03 | S. cerevisiae deletion strains, locus YNL322C, strain KRE1 (second series), active compounds read low 0.992 | S. cerevisiae deletion strains, locus YNL322C, strain KRE1, active compounds read low 1 | S. cerevisiae deletion strains, locus YNR049C, strain mso1, active compounds read low 0.99 | S. cerevisiae deletion strains, locus YNR052C, strain pop2, active compounds read low 1.01 | S. cerevisiae deletion strains, locus YOL006C, strain TOP1, active compounds read low 1.04 | S. cerevisiae deletion strains, locus YOL012C, strain htz1 0.826 | S. cerevisiae deletion strains, locus YOL147C, strain pex11, active compounds read low 1.01 | S. cerevisiae deletion strains, locus YOR001W, strain rrp6, active compounds read low 1.01 | S. cerevisiae deletion strains, locus YOR061W, strain CKA2, active compounds read low 1.01 | S. cerevisiae deletion strains, locus YOR069W, strain VPS5, active compounds read low 1.01 | S. cerevisiae deletion strains, locus YOR070C, strain gyp1, active compounds read low 0.993 | S. cerevisiae deletion strains, locus YOR080W, strain dia2, active compounds read low 0.994 | S. cerevisiae deletion strains, locus YOR083W, strain WHI5 (second series), active compounds read low 0.99 | S. cerevisiae deletion strains, locus YOR083W, strain WHI5, active compounds read low 0.968 | S. cerevisiae deletion strains, locus YOR106W, strain vam3, active compounds read low 0.967 | S. cerevisiae deletion strains, locus YOR136W, strain idh2, active compounds read low 1 | S. cerevisiae deletion strains, locus YOR144C, strain elg1, active compounds read low 0.998 | S. cerevisiae deletion strains, locus YOR184W, strain ser1, active compounds read low 1 | S. cerevisiae deletion strains, locus YOR231W, strain MKK1, active compounds read low 0.984 | S. cerevisiae deletion strains, locus YOR265W, strain rbl2, active compounds read low 0.992 | S. cerevisiae deletion strains, locus YOR270C, strain vph1, active compounds read low 0.97 | S. cerevisiae deletion strains, locus YOR290C, strain snf2, active compounds read low 0.99 | S. cerevisiae deletion strains, locus YOR316C, strain cot1, active compounds read low 1.02 | S. cerevisiae deletion strains, locus YPL051W, strain arl3, active compounds read low 0.99 | S. cerevisiae deletion strains, locus YPL055C, strain LGE1, active compounds read low 0.968 | S. cerevisiae deletion strains, locus YPL078C, strain atp4, active compounds read low 0.979 | S. cerevisiae deletion strains, locus YPL106C, strain sse1, active compounds read low 0.958 | S. cerevisiae deletion strains, locus YPL240C, strain hsp82, active compounds read low 0.999 | S. cerevisiae deletion strains, locus YPL241C, strain CIN2, active compounds read low 1.01 and 1 | S. cerevisiae deletion strains, locus YPL256C, strain CLN2, active compounds read low 0.979 | S. cerevisiae deletion strains, locus YPR119W, strain clb2, active compounds read low 1 | S. cerevisiae deletion strains, locus YPR141C, strain kar3, active compounds read low 1.01 | S. cerevisiae deletion strains, locus YPR163C, strain tif3, active compounds read low 1.01 | S. cerevisiae deletion strains, locus YPR167C, strain met16, active compounds read low 1 | S. cerevisiae deletion strains, strain wtn01, active compounds read low 1.01 | S. cerevisiae strains, strain wild type, active compounds read low 1
